DAT uptake mod: changed human dopamine transporter uptake under cocaine IC80. B-score at 10 µM. AID 449768. Q01959. LLC-PK1 hDAT cells, [14C]-dopamine uptake with cocaine IC80; actives deviate in either direction. hit rate 1.3% among 110,000;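 active means Z score or B-score, a plate-position-corrected score, falls beyond the plate's 99.7% confidence bounds, in either direction; inactive means both scores lie inside the 99.7% bounds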;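 further: scored against the spread of the other compound wells on the same plate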
PostGolgi ctrl: growth of the yeast control strain, post-Golgi counter-screen; hit rate 5% among 98,000; AID 738; inhibition, % at 10 µM; efflux-deficient yeast background strain, growth absorbance A615, 16 h
PostGolgi yeast: growth inhibition of a yeast mutant, post-Golgi transport screen; post-Golgi transport phenotypic cell assay; inhibition, % at 10 µM; hit rate 0.9% among 98,000; AID 739;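 further: yeast cells grown in 1536-well plates; yeast grown about 18 h at 30C before absorbance read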
Cav32 inh: human Cav3.2 channel inhibition, primary screen. Cav3.2-expressing cells, Fluo-4 calcium fluorescence FDSS; active compounds read low. O95180. B-score at 10 µM. hit rate 4% among 100,000. AID 449739;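 active means single-dose well whose peak fluorescence ratio is a statistical outlier from its plate by either plate-standardised score or position-corrected B-score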
TNAP act DEA: activators of human TNAP at intermediate phosphate acceptor; activation factor at 20 µM; P05186; purified TNAP, CDP-star luminescence, 100 mM DEA, 30 min; active compounds read high; scale: 0 levamisole-inhibited, 1 vehicle-only enzyme; AID 813; 64,000 tested, under 10 active;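 active means activation factor of at least 2 at 20 µM, relative to controls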
Smad3 inh: blocks human Smad3 binding to FoxH1 peptide; hit rate 0.29% among 88,000; P84022; TR-FRET Smad3/Dy647-FoxH1 peptide binding, europium anti-His; inhibition, % at 25 µM;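 active means compounds that reduce the energy-transfer binding signal between the protein and its labelled peptide by more than half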;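 further: 0% = Smad3 plus labelled peptide maximal FRET and 100% = peptide-only background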
Target sequence (P84022 whole entry, looked up): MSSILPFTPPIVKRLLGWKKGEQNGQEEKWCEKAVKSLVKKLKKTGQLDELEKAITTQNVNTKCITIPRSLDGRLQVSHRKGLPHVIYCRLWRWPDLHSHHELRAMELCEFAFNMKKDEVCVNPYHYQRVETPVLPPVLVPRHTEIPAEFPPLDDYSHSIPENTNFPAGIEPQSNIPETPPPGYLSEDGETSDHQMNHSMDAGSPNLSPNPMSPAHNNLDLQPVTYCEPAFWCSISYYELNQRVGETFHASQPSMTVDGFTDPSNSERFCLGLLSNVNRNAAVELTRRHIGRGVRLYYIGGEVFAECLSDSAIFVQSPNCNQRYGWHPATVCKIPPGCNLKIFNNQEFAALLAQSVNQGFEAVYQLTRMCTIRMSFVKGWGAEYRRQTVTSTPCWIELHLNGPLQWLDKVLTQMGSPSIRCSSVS
* marks the source's active call; other numbers are inactive results; x = no result shown. Hits are enriched below; roughly 8.7% of the tested compounds scored in any of these assays. Unless noted, no stated cut-off is given here; in the data, active means inhibition above about 30%; inactive means the rest.

SMILES | DAT uptake mod | PostGolgi ctrl | PostGolgi yeast | Cav32 inh | TNAP act DEA | Smad3 inh
O=C(Nc1ccn(Cc2ccccc2F)n1)c1ccc(COc2cccc(Br)c2)cc1 | 0.85 | 8 | -9 | -7.3* | x | x
O=C(NCCc1ccc(Cl)cc1)C1CCN(S(=O)(=O)N2CCCCC2)CC1 | -0.43 | 2 | -5 | -0.007 | 1 | 6
Nn1c(Cc2cccc3ccccc23)nnc1SCn1nnc2ccccc2c1=O | 0.96 | 4 | 6 | 0.014 | x | 6
Oc1ccccc1C1=Nc2ncnn2C(c2ccccc2)C1 (stereo not given) | 0.52 | -2 | 7 | 0.43 | 1.1 | 6
CCOC(=O)c1c(-c2ccc(C)o2)csc1NC(=O)CSc1nnnn1-c1ccccc1 | 1.1 | 7 | 5 | -2.7 | 0.9 | -12
O=[n+]1c2c(n([O-])c3cc(Cl)ccc31)CCCC2 | 0.97* | 0 | 8 | 0.88 | x | x
COc1ccc(-c2nc3n(n2)C(c2ccncc2)C(C(N)=O)=C(C)N3)cc1 (stereo not given) | x | 25 | 1 | x | 0.9 | -1
Cc1c(C(=O)NCC2COc3ccccc3O2)oc2ccc(S(=O)(=O)N(C)C3CCCCC3)cc12 (stereo not given) | -0.0059 | 5 | 9 | -4.3* | x | -4
COC(=O)[C@@H](N)Cc1ccc(O)cc1 | x | x | x | x | 0.9 | 4
O=C(C(Cc1ccccc1)n1cccc1)N1CCN(c2ncccn2)CC1 (stereo not given) | -0.27 | 5 | -3 | -0.71 | 0.9 | 6
COC(=O)CSc1nc2ccccc2nc1SCC(=O)OC | 0.79 | 4 | 0 | -0.7 | 0.8 | 9
COC(=O)c1ccccc1NC(=O)N1c2ccccc2CC1C (stereo not given) | -0.0084 | 48* | -3 | -1.6 | 0.9 | 0
Cc1cc(C)n(C(=O)COc2ccccc2C)n1 | -0.62 | x | x | -0.29 | x | -2
N#Cc1c(-c2ccco2)nc(SCc2ccc(F)cc2)[nH]c1=O | 0.025 | 1 | -8 | -4.5* | 0.9 | 11
COc1cccc(NC(=O)C(NCC2CCCCC2)c2ccccc2)c1 (stereo not given) | 1.8 | 0 | -2 | 0.39 | x | -8
O=C1NC(c2ccccc2)=C(c2nc3ccccc3s2)C(c2ccc(O)cc2)N1 (stereo not given) | 1.4 | 5 | 4 | -1.7 | x | x
COC(=O)C(NC(=O)c1ccc(F)cc1)(Nc1ncc(S(=O)(=O)c2ccc([N+](=O)[O-])cc2)s1)C(F)(F)F (stereo not given) | -0.54 | 1 | 4 | -8.2* | x | x
Nc1nonc1-c1nc2ccccc2n1Cc1ccc(F)cc1Cl | x | 11 | 4 | x | 1.1 | 9
O=C1c2ccccc2C(Nc2ccc(F)c(Cl)c2)N1Cc1ccco1 (stereo not given) | -1.2 | 26 | 0 | -6* | 0.8 | 1
Fc1ccc(NCc2nnc(SCc3nnc(-c4ccccc4)o3)n2Cc2ccccc2)cc1 | 1.3 | 30 | 46* | -8.3* | 1 | -13
O=C(Cn1c(=O)oc2ccccc21)Nc1ccc(S(=O)(=O)N2CCCCC2)cc1 | -0.25 | 12 | 0 | -0.044 | 1 | 0
CC(Sc1cccc2cccc(C(=O)O)c12)C(=O)O (stereo not given) | 0.43 | 3 | 2 | 0.19 | 0.9 | 0
CC(C)C[C@H](NC(=O)OC(C)(C)C)c1nnc(SCC(=O)Nc2ccc(Br)cc2)o1 | -1.1 | 6 | -7 | -6.5* | 0.9 | 7
Cc1cc(C)cc(N(C(=O)Cc2cccs2)C(C(=O)NC2CCCCC2)c2ccccn2)c1 (stereo not given) | -0.44 | 9 | -8 | -5.3* | x | x
CCCC(c1nnnn1CCOC)N(Cc1cc2cc(C)c(C)cc2[nH]c1=O)CC1CCCO1 (stereo not given) | x | 18 | -2 | x | x | -6
SMILES | DAT uptake mod | PostGolgi ctrl | PostGolgi yeast | Cav32 inh | TNAP act DEA | Smad3 inh
CC(C)(C)NCCOc1ccc(Br)cc1 | -0.049 | 10 | -6 | 0.66 | x | -10
COc1ccc(-c2n[nH]c(C(F)(F)F)c2-c2cc3ccccc3o2)c(O)c1 | -0.0073 | 102* | 104* | -0.91 | 1.3 | 5
Clc1ccc(CSc2nnnn2-c2ccc3c(c2)OCO3)c(Cl)c1 | 2 | 13 | 2 | -3.5* | x | -1
Cc1nc(-c2ccccc2)sc1-c1nc(-c2cccnc2)ncc1S(=O)(=O)c1ccccc1 | 0.99 | 32* | 2 | -5* | x | x
CC1(C)Cc2c(C#N)c(SCC(=O)c3ccccc3)nc(N3CCOCC3)c2CS1 | -0.69 | 11 | 1 | -1.5 | 0.9 | x
O=C1c2ccccc2C(=O)N1CSc1nnc2c3ccccc3n(CCc3ccccc3)c2n1 | -0.5 | 8 | 8 | 0.011 | x | 0
O=S(=O)(c1cc(-c2nnc(-c3ccc(Br)cc3)o2)ccc1Br)N1CCCCCC1 | 3.3* | x | x | -1.9 | x | 2
CCCCCCCCCCCCN1[C@@H](CC(C)=O)c2cc(C(F)(F)F)ccc2S1(=O)=O | -0.42 | x | x | 0.57 | x | x
CCOC(=O)c1c(NC(=O)CSc2nnc(-c3ccccc3)n2CC)sc(C(C)=O)c1C | 2.5* | 17 | -2 | 0.037 | 0.9 | 8
COC(=O)NCC12CC3CC(C1)CC(CNC(=O)OC)(C3)C2 | -1.2 | 33* | 0 | 0.11 | 0.9 | 0
O=C(CSc1ccc(Cl)cc1)N1CCN(c2ncc(C(F)(F)F)cc2Cl)CC1 | 1.3 | 18 | 0 | -3.8* | x | x
CC[C@@H](C)CN1C(=O)N[C@@H](c2ccccc2)C(C(C)=O)=C1C | 0.25 | x | x | 0.19 | x | x
COc1ccc(N2CCN(C(=O)c3csc4ccccc34)CC2)cc1 | -0.24 | 17 | 1 | -0.038 | x | x
Cc1ccc(CNC(=O)CS(=O)Cc2nc(-c3ccccc3C)oc2C)cc1 (stereo not given) | 0.13 | 11 | 0 | -4.5* | 1 | -7
COc1ccc(S(=O)(=O)Cc2ccc(C(=O)N3CCN(c4ccccc4)CC3)o2)cc1 | 0.19 | 2 | 2 | -0.088 | 0.8 | x
O=C(NCc1ccc(Cl)cc1)c1ccc(Cn2cc(C(F)(F)F)ccc2=O)cc1 | 0.96 | 14 | 24 | -5.7* | x | x
COc1ccc(C(O)c2nccn2Cc2ccccc2)cc1OC (stereo not given) | 0.11 | -4 | -4 | 0.53 | x | -1
Cc1ccc(OCC(O)CN2CCN(c3ccccc3)CC2)cc1 (stereo not given) | 2.3 | 21 | 0 | -0.46 | 0.9 | 4
COc1ccc(Nc2oc(-c3cccs3)nc2C#N)cc1 | -0.15 | 13 | -3 | -4.4* | 0.9 | -3
CCOc1ccc(S(=O)(=O)NCCOC)cc1C | 0.48 | 45* | -3 | 0.25 | x | -7
COc1ccc(-c2cc3ccccc3n2CC(O)CN2CCC(C)CC2)cc1 (stereo not given) | 0.034 | x | x | -0.95 | x | x
N#Cc1c(NC(=O)CSc2n[nH]c(Cc3ccccc3)n2)oc(-c2ccccc2)c1-c1ccccc1 | 0.67 | 15 | 4 | -6.4* | 0.9 | 2

Source: PubChem BioAssay (several laboratories)
